High-throughput results from PubChem BioAssay.
Most compounds without a hit are left out; they make up all but 11% or so of the library.
PLK1 PBD block: qHTS for Inhibitors of PLK1-PDB (polo-like kinase 1 - polo-box domain): Primary Screen | Potency, µM, inactives show max response, negative = inhibition, usual class: inhibitors | AID 720504, 2013 | 360,000 tested, 2.8% active | Serine/threonine-protein kinase PLK1 (Homo sapiens), P53350 | Plk1 PBD binding of FITC phosphopeptide, fluorescence polarization; also: series mostly up to about 57 µM; % is scaled to controls: 0 for no effect and ±100 for the full control effect; nearly all actives have a fitted effect of over 65% in size
VDR inh: Inhibitors of the vitamin D receptor (VDR): qHTS. Vitamin D3 receptor (Homo sapiens), P11473. VDR-SRC2-3 peptide fluorescence polarization, 2 h. Potency, µM, for the others: max response, negative = inhibition, usual class: inhibitors. 400,000 tested, 0.93% active; also: % is scaled to controls: 0 for no effect and ±100 for the full control effect
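After 23 nl compound addition and a short centrifugation, plates sat for 2 hours at ambient temperature; polarization of fluorescence then indicated loss of VDR binding to peptide SRC2-3.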
G9a inh: qHTS Assay for Inhibitors of Histone Lysine Methyltransferase G9a | AID 504332, 2011 | Potency, µM (series often up to 102 µM), without a hit: at the highest dose activity, negative = inhibition, hits mostly inhibitors | 350,000 tested, 8.8% active | Histone-lysine N-methyltransferase EHMT2 (Homo sapiens), Q96KQ7 | G9a H3K9 monomethylation, AlphaScreen, 2 h; also: % is scaled to controls: 0 for no effect and ±100 for the full control effect; nearly all actives have a fitted effect of over 75% in size
Target sequence (Q96KQ7 913-1193 limits assumed): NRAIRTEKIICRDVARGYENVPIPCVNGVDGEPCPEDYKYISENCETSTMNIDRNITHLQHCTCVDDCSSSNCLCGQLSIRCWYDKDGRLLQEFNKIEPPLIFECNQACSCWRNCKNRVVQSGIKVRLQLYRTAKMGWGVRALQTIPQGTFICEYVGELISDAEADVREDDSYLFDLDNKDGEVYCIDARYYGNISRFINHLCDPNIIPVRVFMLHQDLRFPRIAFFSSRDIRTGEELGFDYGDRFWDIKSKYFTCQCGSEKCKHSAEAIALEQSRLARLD
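Compounds were preincubated with 20 nM G9a for 15 min, after which biotinylated H3K9 peptide (500 nM) and SAM (20 uM) started a 2 h room-temperature reaction. Monomethylated product was quantified by antibody-based AlphaScreen chemiluminescence.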
JMJD2A Tudor inh: qHTS Assay for Inhibitors of JMJD2A-Tudor Domain; AlphaScreen JMJD2A-Tudor / H3K4me3 peptide binding; 390,000 tested, 4.4% active; Potency, µM (highest dose often 114 µM), for the others: at the top dose activity change, negative = inhibition, usual class: inhibitors; Lysine-specific demethylase 4A (Homo sapiens), O75164; AID 504339, 2011; also: % is scaled to controls: 0 for no effect and ±100 for the full control effect; nearly all actives have a fitted effect of over 50% in size
HP1b binding inh: HTS for Inhibitors of HP1-beta Chromodomain Interactions with Methylated Histone Tails; AlphaScreen HP1-beta / biotin-H3K9me3 peptide binding; AID 540317, 2011; Potency, µM (doses to about 114 µM), without a hit: top-dose activity change, negative = inhibition, usual class: inhibitors; 390,000 tested, 0.56% active; also: nearly all actives have a fitted effect of over 70% in size
Target sequence (P83916 whole entry, looked up): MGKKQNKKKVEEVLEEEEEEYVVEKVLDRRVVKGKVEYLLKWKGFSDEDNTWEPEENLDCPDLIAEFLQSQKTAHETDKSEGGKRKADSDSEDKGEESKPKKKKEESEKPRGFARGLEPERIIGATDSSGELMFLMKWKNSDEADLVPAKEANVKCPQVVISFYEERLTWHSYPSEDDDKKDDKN
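HP1-beta protein (50 nM final) preincubated 30 min at room temperature with biotinylated H3(1-18)K9me3 peptide (50 nM) in PBS pH 7.4, 0.01% Tween-20, then compound added for 30 min. AlphaScreen streptavidin donor/nickel chelate acceptor beads (10 ug/mL final), 30 min dark, luminescence read.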
BAZ2B inh: qHTS Assay for Inhibitors of BAZ2B | AlphaScreen BAZ2B-H3K14Ac peptide displacement | Potency, µM (doses to about 114 µM), inactives show at the top dose activity change, negative = inhibition, hits mostly inhibitors | 360,000 tested, 4.4% active | AID 504333, 2011; also: % is scaled to controls: 0 for no effect and ±100 for the full control effect; nearly all actives have a fitted effect of over 60% in size
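AlphaScreen luminescence quantifies BAZ2B engagement of H3K14Ac peptide; the protein and biotinylated peptide are both at 50 nM final, buffer PBS pH 7.4 with 0.01% Tween-20, all steps at room temperature.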
* marks the source's active call; other numbers are inactive results; ! = not confirmed by another sample; [ ] = remark or other dose. Calls follow the shape of the dose curve; as a rule, active = well fitted curve in the direction sought with a large enough effect; inconclusive = small, poorly fitted or top-dose-only effect, or another doubt; inactive = no such curve, though single readings can be large; an effect the other way counts as inactive or inconclusive. Potency is read from the fitted curve at half-maximal effect.

Cc1[nH][nH]c(=O)c1C(c1ccc(-c2ccc(Cl)c(Cl)c2)o1)c1c(C)[nH][nH]c1=O was read as PLK1 PBD block 15µM*, VDR inh 79.4µM*, G9a inh 11.2µM*, JMJD2A Tudor inh inconclusive, HP1b binding inh -34.6% and BAZ2B inh inconclusive.
For O=C(CSc1nnc(-c2ccc(O)cc2)n1Cc1ccco1)c1ccccc1 the results were PLK1 PBD block -9.4%, VDR inh 6.1%, G9a inh 50.1µM*, JMJD2A Tudor inh -10.0%, HP1b binding inh 51.8% and BAZ2B inh -9.2%.
CCc1nn(CC(=O)N2CCCCC2)c(=O)c2cc3sc(C)cc3n12 was read as VDR inh -29.8%, G9a inh -10.2%[59 µM], JMJD2A Tudor inh 0.7%, HP1b binding inh 20.2% and BAZ2B inh -2.5%.
`O=C(c1cccc([N+](=O)[O-])c1)N1CCOCC1` gave PLK1 PBD block -7.4%, VDR inh -17.4%, G9a inh 21.8%[59 µM], JMJD2A Tudor inh -6.3%, HP1b binding inh 46.2% and BAZ2B inh 1.0%.
`COc1ccc(-c2c[n+]3c4n2CCCCC4=C(c2ccc(Br)cc2)C3)cc1` gave PLK1 PBD block -7.9%, VDR inh 6.9%, G9a inh 8.91µM*, JMJD2A Tudor inh 56.2µM*, HP1b binding inh -13.0% and BAZ2B inh 39.8µM*.
Screening O=C(N/N=C\c1ccc(Oc2ccccc2)cc1)c1csnn1 returned PLK1 PBD block -1.5%, VDR inh inconclusive, G9a inh 0.891µM*, JMJD2A Tudor inh -17.4%, HP1b binding inh 42.3% and BAZ2B inh 0.5%.
`COc1ccc(CCNc2ncnc3c2c(C)c(C)n3CCO)cc1OC` gave PLK1 PBD block 26.7µM*, VDR inh inconclusive, G9a inh -8.6%, JMJD2A Tudor inh inconclusive, HP1b binding inh 13.8% and BAZ2B inh -31.7%.
Screening COc1cc(O)c(C(CCN2CCN(c3ccccc3)CC2)c2cc(OC)c(OC)c(OC)c2)c(OC)c1 (stereo not drawn) returned PLK1 PBD block 3.3%, VDR inh 0.3%, G9a inh -21.9%[59 µM], JMJD2A Tudor inh 39.8µM*, HP1b binding inh inconclusive and BAZ2B inh inconclusive.
`O=C(NCc1ccccc1)c1ccc2c(=O)[nH]c3c(C(=O)NCC4CCCO4)sc(=S)n3c2c1` (stereo not drawn) gave PLK1 PBD block inconclusive, VDR inh -13.7%, G9a inh 44.7µM*, JMJD2A Tudor inh inconclusive, HP1b binding inh inconclusive and BAZ2B inh 39.8µM*.
O=C(O)CCN1C(=O)/C(=C\c2cccc(Oc3ccccc3)c2)SC1=S was read as PLK1 PBD block 16.8µM*, VDR inh 35.5µM*, G9a inh 50.1µM*, JMJD2A Tudor inh inconclusive, HP1b binding inh inconclusive and BAZ2B inh 50.1µM*.
`CCc1nc2c(OCCOc3ccccc3)cccn2c1N(C)C(=O)c1ccc(C)cc1` gave PLK1 PBD block -1.2%.
For Cc1c(N=Cc2ccc(Br)s2)cccc1[N+](=O)[O-] the results were PLK1 PBD block 1.4%, VDR inh 11.0%, G9a inh -11.3%[59 µM], JMJD2A Tudor inh -18.0%, HP1b binding inh 14.1% and BAZ2B inh 3.8%.
For COCCN(CC(=O)Nc1cccc(C)c1C)C(=O)c1oc2ccccc2c1C the results were PLK1 PBD block -1.9%, VDR inh 4.5%, JMJD2A Tudor inh -10.5% and HP1b binding inh 28.0%.
Screening O=C1NC(=O)C(c2ccccc2[N+](=O)[O-])=C1Nc1ccc(O)c(Cl)c1 returned PLK1 PBD block -15.3%, VDR inh 44.7µM*!, G9a inh 1.5µM*, JMJD2A Tudor inh inconclusive, HP1b binding inh -4.2% and BAZ2B inh 50.1µM*.
`Cc1cc(OCC(=O)OCC(=O)NC2CCCCCC2)ccc1Cl` gave PLK1 PBD block -1.7%, VDR inh -14.8%, G9a inh -3.5%[12.7 µM], JMJD2A Tudor inh -1.4%, HP1b binding inh 41.1% and BAZ2B inh 4.6%.
`O=C(COC(=O)CNC(=O)c1cccc(Br)c1)Nc1nnc(-c2ccccc2)o1` gave PLK1 PBD block -0.8%, VDR inh 2.1%, G9a inh -13.3%[12.7 µM], JMJD2A Tudor inh -2.9%, HP1b binding inh 29.6% and BAZ2B inh 11.8%.
Screening C=CCc1cc(OC)c(O)c(C(=O)NCCO)c1 returned VDR inh 2.4% and G9a inh -5.2%[12.7 µM].
Cc1ccc(CNC(=O)Cn2cc(S(=O)(=O)Cc3ccccc3F)c3ccccc32)cc1 was read as VDR inh 9.4%, G9a inh 14.0%[59 µM], JMJD2A Tudor inh -6.9%, HP1b binding inh 23.5% and BAZ2B inh -18.2%.
C[C@@H]1C(=O)N(S(=O)(=O)c2ccccc2[N+](=O)[O-])[C@H]1c1ccc(-c2ccccc2)cc1 was read as VDR inh -20.3%, JMJD2A Tudor inh -19.3% and HP1b binding inh -4.6%.
Cc1cc(=O)[nH]c2nnc(-c3ccc(Cl)cc3)n12 was read as PLK1 PBD block -6.8%, VDR inh -12.7%, G9a inh 22.9%, JMJD2A Tudor inh -13.2%, HP1b binding inh 24.6% and BAZ2B inh 3.8%.
CCc1ccc(/C=C2/SC(=S)N(CCC(=O)Nc3ccc(C(=O)O)cc3)C2=O)cc1 was read as G9a inh 91.2% and BAZ2B inh inconclusive.
`CCOC(=O)C1(Cc2cccc(F)c2)CCN(Cc2nc(CC)[nH]c2C)CC1` gave PLK1 PBD block 37.3%, VDR inh 17.1%, G9a inh 39.8µM*, JMJD2A Tudor inh 50.1µM*, HP1b binding inh -3.6% and BAZ2B inh inconclusive.
For COc1ccccc1OCC(=O)Nc1ncc(C)s1 the results were PLK1 PBD block -11.2%, VDR inh 8.3%, G9a inh 15.2%[12.7 µM], JMJD2A Tudor inh -11.5%, HP1b binding inh 28.5% and BAZ2B inh -2.4%.
`COC(=O)C1=C(CN2CCc3ccccc32)NC(=O)NC1c1cc(C)ccc1C` (stereo not drawn) gave PLK1 PBD block -12.7%, VDR inh 18.8%, G9a inh inconclusive, JMJD2A Tudor inh inconclusive, HP1b binding inh 6.4% and BAZ2B inh 50.1µM*.
